Consider eight compounds from PubChem BioAssay (NCI).

Test systems include NCI-H23 lung; NCI-H226 lung; NCI-H322M lung; NCI-H460 lung; HOP-92 NSCLC; NCI-H522 lung; A549/ATCC NSCLC; 786-0 renal; COLO 205 colon; DU-145 prostate; K-562 leukemia; MALME-3M melanoma; MDA-MB-231 breast; SF-268 CNS; SF-295 CNS; SF-539 CNS; UACC-257 melanoma; M14 melanoma; RXF 393 renal; HOP-62 NSCLC.
Assay in all cases: NCI-60 one-dose screen, 48 h (100 = growth as untreated, 0 = no growth, -100 = all killed)
What all share (conditions): 10 µM unless noted

SMILES strings stand for the structures. This is part of a sample that, as a whole, favours compounds with a hit. Of some 83,000 tested, about 20% had one in any assay.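 Treatment: one concentration, 48 hours, 96-well format. Scoring: percent growth, with anything below 10 considered active.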 Unmarked numbers belong to inactive results. Active and inactive are the calls of the source.

For the compound `COc1cc(OC)c(/C=C/c2cc[n+](C)c3ccccc23)c(OC)c1`, the growth with NCI-H23 lung was 17.3%; with NCI-H226 lung it was 23.1%; in the experiment with NCI-H322M lung it was 6.52% (active); with NCI-H460 lung, 4.59% (active); with HOP-92 NSCLC, -10.8% (active); with NCI-H522 lung it was -35.3% (active). Further, the growth in the experiment with A549/ATCC NSCLC was 8.24% (active); in the experiment with 786-0 renal, 26.1%; with COLO 205 colon, -83.9% (active); in the experiment with DU-145 prostate, 18.5%; with K-562 leukemia, 7.21% (active); with MALME-3M melanoma, 5.28% (active). Moreover, the growth is 22.5% in the experiment with MDA-MB-231 breast; 15.7% in the experiment with SF-268 CNS; -48.8% (active) in the experiment on SF-295 CNS; 12% in the experiment with SF-539 CNS; -24.7% (active) in the experiment with UACC-257 melanoma; 36.2% in the experiment with M14 melanoma.

`C=C1CC2(OC1=O)C(=O)Nc1ccccc12` (centres undefined): the growth in the experiment on NCI-H23 lung was 67.7%; in the experiment with NCI-H226 lung, 72.9%; in the experiment with NCI-H322M lung, 93.8%; in the experiment on NCI-H460 lung it was 77.8%; in the experiment on HOP-92 NSCLC it was 9.19% (active); in the experiment on A549/ATCC NSCLC, 100%. Besides, the growth with 786-0 renal is 76.2%; in the experiment with COLO 205 colon, 10.3%; in the experiment with DU-145 prostate it was 43%; with K-562 leukemia, 21.8%; with MALME-3M melanoma, 12.4%; in the experiment with MDA-MB-231 breast it was 65.6%. In addition, the growth with RXF 393 renal was -13.3% (active); with SF-268 CNS it was 98%; in the experiment with SF-295 CNS, 96%; in the experiment on SF-539 CNS it was 47.3%; in the experiment on UACC-257 melanoma, 71.9%; in the experiment on M14 melanoma it was 59.1%.

`COc1ccc(CCN2CC=Cn3c2nc2ccccc2c3=O)cc1`: the growth in the experiment with NCI-H23 lung is 25%; in the experiment on NCI-H226 lung, 11.7%; with NCI-H322M lung it was 47.3%; in the experiment on NCI-H460 lung, 5.96% (active); in the experiment on HOP-92 NSCLC, 28.1%; in the experiment on NCI-H522 lung it was 4.09% (active). For the same compound, the growth with A549/ATCC NSCLC is 24.1%; with COLO 205 colon it was -43.2% (active); in the experiment on DU-145 prostate it was 7.97% (active); in the experiment with K-562 leukemia, 10.8%; in the experiment with MALME-3M melanoma it was 63.2%; in the experiment on MDA-MB-231 breast, 18.8%. In addition, the growth was 36.7% with RXF 393 renal; 35.7% with SF-268 CNS; 17.2% with SF-295 CNS; -34.1% (active) in the experiment with SF-539 CNS; 80.3% in the experiment on UACC-257 melanoma; 16.4% in the experiment on M14 melanoma.

As to `Nc1nc(SCc2ccccc2)c2ncn(C3CCCC3)c2n1`, the growth with NCI-H23 lung is 85.7%; in the experiment on NCI-H226 lung, 110%; with NCI-H322M lung it was 103%; with NCI-H460 lung, 98.8%; in the experiment on HOP-92 NSCLC it was 106%; in the experiment on NCI-H522 lung it was 76.8%. The growth in the experiment on A549/ATCC NSCLC is 107%; with 786-0 renal, 98.8%; with COLO 205 colon, 116%; in the experiment on DU-145 prostate it was 101%; in the experiment with K-562 leukemia, 104%; in the experiment with MALME-3M melanoma, 121%. Also, the growth with MDA-MB-231 breast was 106%; in the experiment on RXF 393 renal, 99.5%; with SF-268 CNS, 121%; with SF-295 CNS it was 101%; with SF-539 CNS it was 91.2%; in the experiment with UACC-257 melanoma, 129%. The growth with M14 melanoma was 129%.

`O=[N+]([O-])c1c(F)cccc1Nc1cccc(F)c1`: the growth was 104% in the experiment on NCI-H23 lung; 94.7% with NCI-H226 lung; 102% with HOP-62 NSCLC; 107% with NCI-H460 lung; 94.6% with HOP-92 NSCLC; 92% with NCI-H522 lung. Besides, the growth in the experiment with A549/ATCC NSCLC is 106%; in the experiment on 786-0 renal, 93.9%; in the experiment with COLO 205 colon, 121%; with DU-145 prostate it was 108%; with K-562 leukemia, 95.4%; with RXF 393 renal, 102%. In addition, the growth is 105% in the experiment with SF-268 CNS; 87% with SF-295 CNS; 102% in the experiment on SF-539 CNS; 93.2% in the experiment with UACC-257 melanoma; 103% with M14 melanoma.

Take `COc1ccc(/C(=C/c2ccc3ccccc3c2)c2nn[nH]n2)cc1OC`: the growth is 31.5% in the experiment on NCI-H23 lung; 81.1% in the experiment on NCI-H226 lung; 27.8% in the experiment with HOP-62 NSCLC; 14.1% in the experiment with NCI-H460 lung; 5.89% (active) in the experiment with HOP-92 NSCLC; -2.85% (active) with NCI-H522 lung. Moreover, the growth was 25.4% with A549/ATCC NSCLC; 40.4% in the experiment on 786-0 renal; -2.4% (active) in the experiment on COLO 205 colon; 20.9% with DU-145 prostate; 17.8% in the experiment with K-562 leukemia; 49.1% in the experiment with MALME-3M melanoma. Besides, the growth with MDA-MB-231 breast was 44.8%; in the experiment with RXF 393 renal it was -13.3% (active); in the experiment on SF-268 CNS it was 53.3%; in the experiment on SF-295 CNS, 4.59% (active); in the experiment with UACC-257 melanoma, 66.3%; with M14 melanoma it was 10.9%.

In the case of `COc1cc(C#N)cc(OC)c1OCCN(CCOc1c(OC)cc(C#N)cc1OC)S(=O)(=O)c1ccc(C)cc1`, the growth was 96% in the experiment with NCI-H23 lung; 104% in the experiment with NCI-H226 lung; 112% in the experiment with NCI-H460 lung; 88.5% in the experiment on HOP-92 NSCLC; 95.1% in the experiment with NCI-H522 lung; 100% with A549/ATCC NSCLC. Besides, the growth in the experiment on 786-0 renal is 92.7%; in the experiment with COLO 205 colon it was 113%; with DU-145 prostate it was 115%; in the experiment with K-562 leukemia, 94%; with MALME-3M melanoma it was 108%; in the experiment on MDA-MB-231 breast, 112%. For the same compound, the growth was 70.9% in the experiment on RXF 393 renal; 107% in the experiment on SF-268 CNS; 94.2% with SF-295 CNS; 105% with SF-539 CNS; 97.7% in the experiment on UACC-257 melanoma; 99.7% with M14 melanoma.

For `COc1ccc(/C=N\NC(=O)c2ccncc2)cc1O`, the growth in the experiment on NCI-H23 lung is 93.8%; in the experiment with NCI-H226 lung, 92.6%; in the experiment with HOP-62 NSCLC it was 93%; in the experiment on NCI-H460 lung, 109%; in the experiment on HOP-92 NSCLC, 92.9%; in the experiment on NCI-H522 lung it was 81.4%. For the same compound, the growth in the experiment with A549/ATCC NSCLC is 93.7%; in the experiment with 786-0 renal, 93.7%; with COLO 205 colon it was 110%; in the experiment on DU-145 prostate, 99.4%; in the experiment on K-562 leukemia it was 96.4%; with MALME-3M melanoma it was 78.9%. Besides, the growth with MDA-MB-231 breast was 94.8%; with SF-268 CNS, 99%; with SF-295 CNS it was 92.5%; in the experiment with SF-539 CNS, 107%; in the experiment with UACC-257 melanoma, 89.1%; with M14 melanoma it was 101%.
